High-throughput results as filed in PubChem.
AID504770 – growth inhibitors of E. coli YBA685 in a screen for V. cholerae RctB (chromosome II replication) inhibitors; actives 0.27% (n = 130,000); AID 504770; E. coli YBA685 rctB-dependent plasmid, OD600 growth, 3 h; hits give low values; z-score (test concentration not listed); in the data active = z-score below about -2, passing the limit was not always enough
PV pol inh – inhibitors of poliovirus RNA polymerase binding and polymerization. actives 0.66% (n = 150,000). % elongation, % (compound at 16.7 µg/mL). poliovirus polymerase elongation, fluorescence polarization; hits give low values; in the data active = % elongation below about 90%
Target sequence (P03300 1749-2209 limits assumed): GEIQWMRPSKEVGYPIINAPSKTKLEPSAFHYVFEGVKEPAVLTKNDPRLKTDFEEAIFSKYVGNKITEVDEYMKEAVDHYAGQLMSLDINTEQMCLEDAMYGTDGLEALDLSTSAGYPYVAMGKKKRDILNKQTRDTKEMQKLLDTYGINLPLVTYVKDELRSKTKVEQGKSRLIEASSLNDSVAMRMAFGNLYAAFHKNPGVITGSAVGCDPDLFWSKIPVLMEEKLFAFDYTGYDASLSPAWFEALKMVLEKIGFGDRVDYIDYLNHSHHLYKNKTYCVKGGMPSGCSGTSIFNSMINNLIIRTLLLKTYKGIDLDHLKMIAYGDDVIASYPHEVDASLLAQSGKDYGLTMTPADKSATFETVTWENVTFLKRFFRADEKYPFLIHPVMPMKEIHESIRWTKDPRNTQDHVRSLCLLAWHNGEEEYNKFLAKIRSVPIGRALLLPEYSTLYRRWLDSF
MenB inh – inhibitors of Mycobacterium tuberculosis MenB enzyme; MenB enzyme assay, absorbance read-out; inhibition, % (no concentration beside the values); actives 0.43% (n = 100,000); P9WNP5; AID 540299; in the data active = inhibition above about 21%, passing the limit was not always enough
Mtb MbtI inh – MbtI salicylate synthase inhibition. P9WFX0. purified MbtI enzyme, fluorescence intensity read-out. inhibition, % (concentration not given with the values). actives 0.89% (n = 100,000). AID 493033; in the data active = inhibition mostly above about 56%, no sharp cut-off; inactive = mostly below about 77%
The depositor's hits bear a star; i = inactive; . = no result given; ! = not active in a repeat. Rows were chosen to be rich in hits. Some 1.4% of all compounds tested hit in one or more screens of this group.

SMILES | AID504770 | PV pol inh | MenB inh | Mtb MbtI inh
CCN(C1CCCCC1)S(=O)(=O)c1cccc(S(=O)(=O)N2CCCC2)c1 | -0.6 | 103 | -6 | -21
COc1ccc(C(=O)Nc2nc3c(s2)Cc2cc(OC)ccc2-3)cc1 | . | 67* | . | .
CN(CC(=O)Nc1ccc(F)cc1)C(=O)CSc1ccc2c(c1)OCCO2 | 2 | 106 | -24 | 98*
O=C(CSC1=Nc2ccccc2C2=NC(CC(=O)NCc3ccccc3)C(=O)N12)NCc1ccco1 (centres undefined) | -1.1 | 99 | -15 | 53
CCOc1ccc(-n2c(SCC(=O)NC3CCCC3)nnc2-c2ccoc2C)cc1 | -0.1 | 100 | 36* | -4
N#CS/C=C/C(=O)c1ccccc1 | -2.7* | 96 | -51 | 100*
CC(=O)N(C(C)=O)S(=O)(=O)c1ccc(N=NN(C)C)cc1 | -1.5 | 102 | -17 | .
O=c1c2ccccc2nc2ccccn12 | 0.8 | 101 | -2 | 108
COc1ccc2cc([C@H](C)C(=O)O)ccc2c1 | 0.85 | 99 | -7 | -1
O=C(Cc1ccccc1Cl)NC1(O)C(=O)c2ccccc2C1=O | -0.6 | 83* | -10 | -9
CCN(CC)C1=N/C(=C/c2ccccc2)C(=O)N1c1ccc(Cl)cc1 | -0.1 | 101 | -22 | .
COc1ccc(-n2c(=O)/c(=C\c3ccccn3)s/c2=C(/C#N)C(=O)NC2CC2)cc1 | -0.8 | 109 | -18 | -2
CN1CCCN(C(=O)c2ccc(F)c(S(=O)(=O)N3CCOCC3)c2)c2nc3ccccc3nc21 | -0.15 | 103 | -3 | 7
CCOc1cc(S(=O)(=O)NCc2ccc(OC)cc2)c(OCC)cc1-n1cnnn1 | 1.6 | 102 | 23 | 48
COc1ccc(C(=O)NCc2cn3ccc(C)cc3n2)cc1 | . | 107 | . | .
COC(=O)C1=C(C)NC(=O)/C1=C\c1ccc(C)cc1 | 2.6 | 101 | -58 | 14
Cc1nn(C)c2c1S(=O)(=O)N=C(N1CCOCC1)S2 | -0.05 | 81* | -11 | 4
c1ccc2c(c1)Nc1ccccc1S2 | -0.05 | 102 | -20 | 10
Cc1cccc(NC(=O)CN(C2=NC3CS(=O)(=O)CC3S2)c2ccccc2)c1 (centres undefined) | 0.7 | 99 | -66 | 4
O=C(CSc1nnnn1Cc1ccccc1)c1ccccc1 | -0.05 | 101 | -28 | -2
Cc1nnsc1C(=O)NCc1ccc(N2CCN(C)CC2)cc1 | -0.1 | . | . | .
CN(C)CCN(C(=O)Cc1ccccc1)c1nc2cc3c(cc2s1)OCCO3 | -2.3* | 101 | -29 | 11
N#CC(C#N)=Cc1ccc(OC(=O)c2ccccn2)cc1 | -0.85 | 87* | -163 | 34
CCCCC1(O)CC(C)(C)N([O])C(C)(C)C1 | -0.2 | 100 | 44* | -9
O=C(O)CCC(=O)c1ccc(I)cc1 | 1.5 | 101 | . | 4
SMILES | AID504770 | PV pol inh | MenB inh | Mtb MbtI inh
O=S(=O)(NN=Cc1cn(-c2ccccc2)nc1-c1ccco1)c1ccc(Cl)cc1 | 0.9 | 102 | -5 | 90*
Oc1ccccc1C1OCC(C2CC=CCC2)CO1 (centres undefined) | 1.6 | 104 | 36* | -8
Cc1nc2cc3ccccc3cc2c(=O)n1CCCNC1CCCCC1 | 1.4 | 90* | -10 | .
Cn1ncc(Br)c1C(=O)NN | 0.2 | 107 | -7 | .
CCN1C(=O)C2C(c3ccc(F)cc3)NC(CCSC)(C(=O)OC)C2C1=O (centres undefined) | -0.45 | 106 | -33 | -6
c1ccc(Nc2nc3nonc3nc2N2CCOCC2)cc1 | 0.05 | 99 | -40 | 9
COC(=O)c1c(NC(=O)COc2ccc(OC)cc2)sc2c1CCCC2 | -0.75 | . | . | .
Cc1ccc(-n2c(N)c(C(=O)NCC3CCCO3)c3nc4ccccc4nc32)cc1 (centres undefined) | -0.1 | 107 | 4 | -26
Cc1cccc(C(=O)OC(C)c2nnc(-c3ccccc3)o2)c1O (centres undefined) | -0.1 | 102 | -16 | 11
Cc1c(C)c2c(=O)n(-c3ccccc3)[nH]c2[nH]c1=O | 1.4 | . | . | 66*
C=CCn1c(C(C)Oc2ccc(Cl)cc2)n[nH]c1=S (centres undefined) | 1.9 | 102 | -14 | 65*
CCN(CC)C(=O)c1sc(NC(=O)C(C)Sc2nc(-c3ccccc3)cc(C(F)(F)F)n2)c(C(=O)OC)c1C (centres undefined) | . | 84* | . | .
COc1ccc2nc(C)cc(Oc3ccc4c(c3)OCO4)c2c1 | -0.1 | 100 | 1 | 27
CC1(C)CC(=O)C2=C(C1)N=C1c3ccccc3C(=O)C1C2c1ccc(O)c(O)c1 (centres undefined) | -1.6 | . | . | 85*
O=C(NCc1cccnc1)c1cn(C2CC2)c2cc(N3CCN(C(=O)c4cccc(Cl)c4)CC3)c(F)cc2c1=O | -1.6 | 104 | -32 | i
CC1Sc2nnc(Cc3ccc(Br)cc3)n2N=C1c1ccc(NS(C)(=O)=O)cc1 (centres undefined) | -0.45 | 78* | -30 | 26
OC(c1ccc(Cl)cc1)C(O)c1nc2ccccc2[nH]1 (centres undefined) | -0.3 | 100 | 0 | -6
COc1ccc(NC(=O)c2ccco2)cc1NC(=O)c1ccc(C)c(C)c1 | . | 104 | . | .
CCOc1ccc([C@@H]2[C@H](C(=O)O)c3ccccc3C(=O)N2Cc2ccccc2)c(O)c1 | 0.3 | 69* | 9 | 3
CCn1cc(C(=O)O)c(=O)c2cc(F)c(N3CCNCC3)nc21 | -3.5* | 104 | 6 | -31
